According to PubChem BioAssay AID1159580 (chemical genetic matrix, 2015):
The whole screen tested about 5,500 compounds, of which about 2,000 (36%) were called active. Not shown: some 18% with an inconclusive outcome. Cut-off read from the data, not from the text of the source: active = normalized growth mostly below about 0.91 (no sharp cut-off); inconclusive = no clear call, values can overlap the other calls; inactive = mostly above about 0.92. The list shows a part of the results.

Assay: chemical genetic growth profiling, strain panel (AID 1159580);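 note: tested at 20 µM; growth read once vehicle control cultures reached saturation at 30 °C; 1 = growth at the plate median or of vehicle wells; lower values mean less growth of the strain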
Details: S. cerevisiae deletion strains, growth OD
[1] = locus YAL040C, strain CLN3, hits give low values
[2] = locus YDR363W, strain ESC2, hits give low values
[3] = locus YER002W, strain NOP16, hits give low values
[4] = locus YNL175C, strain NOP13, hits give low values
[5] = locus YNL197C, strain WHI3, hits give low values
[6] = locus YNL224C, strain SQS1, hits give low values
[7] = locus YOR083W, strain WHI5 (second series), hits give low values

Measured: normalized growth

O=C(O)[C@H]1NCCC[C@H]1C(=O)O
inactive: [1] 1.06 | locus YCL061C, strain MRC1 (second series), hits give low values 0.986 | locus YDR150W, strain NUM1, hits give low values 1.01 | [2] 0.991 | [3] 0.993 | locus YMR263W, strain SAP30, hits give low values 0.99 | locus YMR307W, strain GAS1, hits give low values 0.991 | locus YNL128W, strain TEP1, hits give low values 0.994 | [4] 1 | [5] 0.982 | [6] 0.999 | [7] 0.984 | locus YPL055C, strain LGE1, hits give low values 1 | locus YPL241C, strain CIN2, hits give low values 0.996

N[C@@H](CS(=O)O)C(=O)O
inactive: [1] 0.98 | [2] 1.01 | [3] 0.98 | locus YGR078C, strain PAC10, hits give low values 1.01 | locus YGR229C, strain SMI1, hits give low values 0.954 | [4] 0.987 | [5] 1.02 | [6] 1.02 | [7] 1.02

CC(=O)O[C@]1(C(C)=O)CCC2C3C=C(Cl)C4=CC(=O)CC[C@]4(C)C3CC[C@@]21C (some centres not stated)
inactive: locus YAL021C, strain ccr4, hits give low values 1.02 | locus YAL026C, strain drs2, hits give low values 1.04 | locus YAL030W, strain snc1, hits give low values 0.978 | locus YBL061C, strain skt5, hits give low values 0.997 | locus YBR009C, strain hhf1, hits give low values 0.999 | locus YBR023C, strain chs3, hits give low values 1.01 | locus YBR171W, strain sec66, hits give low values 1.01 | locus YBR231C, strain swc5, hits give low values 1 | locus YBR279W, strain paf1, hits give low values 1 | locus YCL011C, strain gbp2, hits give low values 1 | locus YCL016C, strain dcc1, hits give low values 0.988 | locus YCL069W, strain vba3, hits give low values 1.01 | locus YCR088W, strain abp1, hits give low values 1.01 | locus YDL005C, strain med2, hits give low values 0.991 | locus YDL040C, strain nat1, hits give low values 1 | locus YDR001C, strain nth1, hits give low values 1.01 | locus YDR069C, strain doa4, hits give low values 0.967 | locus YDR137W, strain rgp1, hits give low values 0.894 | locus YDR159W, strain sac3, hits give low values 0.925 | locus YDR195W, strain ref2 1.02 | locus YDR297W, strain sur2, hits give low values 0.957 | locus YDR334W, strain swr1, hits give low values 1.01 | locus YDR335W, strain msn5, hits give low values 0.974 | locus YDR392W, strain spt3, hits give low values 0.832 | locus YEL003W, strain gim4, hits give low values 1.01 | locus YEL037C, strain rad23, hits give low values 1.02 | locus YEL061C, strain CIN8 (second series), hits give low values 1.01 | locus YER015W, strain faa2, hits give low values 1.01 | locus YER016W, strain bim1, hits give low values 0.984 | locus YER111C, strain swi4, hits give low values 1.01 | locus YER155C, strain BEM2 (second series), hits give low values 0.99 | locus YFR010W, strain ubp6, hits give low values 1.03 | locus YGL167C, strain pmr1, hits give low values 0.993 | locus YGL173C, strain kem1, hits give low values 1.03 | locus YGL227W, strain vid30, hits give low values 0.998 | locus YGL240W, strain doc1, hits give low values 0.952 | locus YGL253W, strain hxk2, hits give low values 0.991 | locus YHR013C, strain ard1, hits give low values 1.06 | locus YHR027C, strain rpn1, hits give low values 0.985 | locus YHR030C, strain SLT2, hits give low values 1.03 | locus YHR079C, strain IRE1, hits give low values 1.04 | locus YHR142W, strain chs7, hits give low values 1 | locus YJL092W, strain hpr5, hits give low values 1.01 | locus YJL095W, strain BCK1 (second series), hits give low values 0.983 | locus YJL095W, strain BCK1, hits give low values 0.991 | locus YJL115W, strain asf1, hits give low values 1.03 | locus YJL129C, strain trk1, hits give low values 1.01 | locus YJL154C, strain vps35, hits give low values 1.01 | locus YJL164C, strain tpk1, hits give low values 1.01 | locus YJL166W, strain qcr8, hits give low values 0.98 | locus YJL187C, strain SWE1, hits give low values 0.952 | locus YJR066W, strain TOR1, hits give low values 0.98 | locus YKL160W, strain elf1, hits give low values 0.977 | locus YKR026C, strain gcn3, hits give low values 1.01 | locus YKR091W, strain srl3, hits give low values 1.01 | locus YLL001W, strain dnm1, hits give low values 1.02 | locus YLL026W, hits give low values 1 | locus YLL041C, strain sdh2, hits give low values 0.993 | locus YLR027C, strain aat2, hits give low values 0.97 | locus YLR113W, strain HOG1, hits give low values 0.923 | locus YLR221C, strain rsa3, hits give low values 0.986 | locus YLR258W, strain gsy2, hits give low values 0.958 | locus YLR262C, strain YPT6 (second series), hits give low values 0.947 | locus YLR320W, strain mms22, hits give low values 0.991 | locus YLR342W, strain FKS1, hits give low values 0.974 | locus YLR357W, strain rsc2, hits give low values 1.04 | locus YLR370C, strain arc18, hits give low values 0.973 | locus YLR384C, strain iki3, hits give low values 0.981 | locus YML120C, strain ndi1, hits give low values 0.967 | locus YMR058W, strain fet3, hits give low values 1.02 | locus YMR125W, strain sto1, hits give low values 1 | locus YMR129W, hits give low values 0.967 | locus YMR205C, strain PFK2, hits give low values 0.943 | locus YMR231W, strain pep5, hits give low values 1.02 | locus YNL071W, strain lat1, hits give low values 1.01 | locus YNL183C, strain NPR1, hits give low values 0.958 | locus YNL209W, strain ssb2, hits give low values 0.99 | locus YNL248C, strain rpa49, hits give low values 1.03 | locus YNL322C, strain KRE1 (second series), hits give low values 1.01 | locus YNR049C, strain mso1, hits give low values 0.97 | locus YOR001W, strain rrp6, hits give low values 0.99 | locus YOR070C, strain gyp1, hits give low values 0.978 | locus YOR080W, strain dia2, hits give low values 0.996 | locus YOR083W, strain WHI5, hits give low values 0.997 | locus YOR106W, strain vam3, hits give low values 1.03 | locus YOR231W, strain MKK1, hits give low values 0.994 | locus YOR265W, strain rbl2, hits give low values 0.979 | locus YOR270C, strain vph1, hits give low values 1.01 | locus YOR290C, strain snf2, hits give low values 1.01 | locus YPL051W, strain arl3, hits give low values 1 | locus YPL078C, strain atp4, hits give low values 0.996 | locus YPL106C, strain sse1, hits give low values 1.01 | locus YPL240C, strain hsp82, hits give low values 1 | locus YPL256C, strain CLN2, hits give low values 1.04
